This is an account of results in PubChem BioAssay AID1063 (University of Pittsburgh Molecular Library Screening Center, 2008).

In all, about 200,000 compounds went through this assay and about 18,000 (9%) were called active. Shown is part of a subset that was picked to be rich in actives. Values without a mark were called inactive. Rule as the data show it: active = inhibition above about 50%; inactive = the rest.

The assay can be described thus: antileishmanial activity against promastigotes – primary screen (AID 1063).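 Also: promastigotes grown with compound for 44 hours at 28 °C.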 To be noted: Leishmania major promastigotes, resazurin fluorescence viability; at 10 µM; hits give high values.
With `CC(C)CNC(=O)/C=C/C(=O)O`, the inhibition is 1.32%. Consider `COc1cccc(Nc2nnc(SCC(=O)N3CC(C)OC(C)C3)s2)c1` (stereo unspecified), for which the inhibition is 51.2% (active).

For the molecule `CN(C)CCCCCN(C)Cc1cc2ccccc2o1`, the inhibition is 11.6%. In the case of `CCOC(=O)C1(Cc2cccc(OC)c2)CCN(C(C)CC(C)(C)O)CC1` (stereo unspecified) it was -1.48%. In the case of `COC(=O)C1=C(C)NC(=O)CC1c1ccccc1OC` (stereo unspecified) it was -5.13%; in that of `O=C(Cn1ncc(N2CCCC2)c(Br)c1=O)c1ccc(Cl)cc1`, 1.31%; in that of `COc1ccccc1NC(=S)N1CCC(NC(=O)C23CC4CC(CC(C4)C2)C3)CC1`, 94.4% (active). `Cn1c(=O)c2c(nc(N3CCCCCC3)n2CC(O)COc2ccc(Cl)cc2)n(C)c1=O` (stereo unspecified): the inhibition was 56.5% (active). The value for `COCCn1c(C)cc(C(=O)COC(=O)/C=C/c2cccc(OC)c2)c1C` was 0.63%; that for `Clc1ccc(N/N=C/c2cccs2)nn1` was -2.51%; that for `Cc1ccc(-n2c(SCC(=O)NCc3ccc4c(c3)OCO4)nnc2-c2cccnc2)c(C)c1` was 7.56%. Consider `CC(C)(C)NCc1cc(Br)ccc1OC1CCCC1`, for which the inhibition is 15.5%.

Take `CCC(C)(C)NC(=O)/C=C/c1cc(OC)c(OC)c(S(=O)(=O)N2CCc3ccccc32)c1`: the inhibition was -8.31%. In the case of `Cc1ccc2[nH]c(C)c(CCNC(=O)NC3CCCCC3)c2c1` it was 5.48%. The value for `Cc1cc(C(=O)CSc2nc(N)cc(=O)[nH]2)c(C)n1-c1cccc(F)c1` was 23.6%. In the case of `CCOC(=O)c1c(-c2cccc(C)c2)csc1NC(=O)c1c(-c2ccccc2)noc1C` it was 1.98%; in that of `COc1ccc(NC(C)=O)cc1NC(=O)CN1CCN(C2c3ccccc3-c3ccccc32)CC1`, 84% (active); in that of `Cc1ccc(C(=O)OC2CCCN(C)C2)cc1` (stereo unspecified), -6.05%. Turning to `COc1ccc2c(c1OC)C(=O)OC2c1c(O)nc(SC)n(-c2ccccc2)c1=O` (stereo unspecified), the inhibition was -6.91%. In the case of `COc1ccc(-c2csc(NC(=O)CCCc3cccs3)n2)cc1` it was 10.5%; in that of `OCC1(CCc2ccccc2)CCN(Cc2ccc3nsnc3c2)CC1`, 88.2% (active). In the case of `Cc1cccc(N=C2NC(=O)/C(=C/c3cn(C)c4ccccc34)S2)c1` it was 10.8%.

`O=C(CNCc1ccc(Cl)cc1)Nc1cccc(C(=O)O)c1`: the inhibition was 1.28%. Regarding `COc1cc(N/C=C2\CC(=O)NC(C)=C2C#N)cc(OC)c1OC`, the inhibition is -6.28%. Take `O=C(c1cncc(Br)c1)N1CCN(c2ccc([N+](=O)[O-])cc2)CC1`: the inhibition was 57.2% (active). `COc1ccc(OCCCn2cccc2/C=C2/C(=N)N3OC(C)=CC3=NC2=O)cc1`: the inhibition was 21.9%.

For the molecule `CCc1ccc(Oc2nc([N+](=O)[O-])nn2C)cc1`, the inhibition is 12.5%. The value for `CC1=CC2=NC(=O)CC(C)(C(=O)N(CC(=O)NC(C)(C)C)Cc3ccccc3)N2C=C1` (stereo unspecified) was -6.31%.

With `Cc1ccc(C)c(NC(=O)CSc2nc3c(oc4ccccc43)c(=O)n2-c2ccccc2)c1`, the inhibition was 97.7% (active).

As to `CCOCCCNCc1cc(Br)ccc1OCC`, the inhibition was 13.3%.

`CC(=O)c1ccc(NC(=O)CSC(=S)N2CCCC2)cc1`: the inhibition was -5.47%.

`CN(C)C=NC(=O)c1cccn1-c1ncc(C(F)(F)F)cc1Cl`: the inhibition was -3.59%. The value for `Cn1cc(CN2CCCC(CO)C2)c(-c2ccc(Oc3ccccc3)cc2)n1` (stereo unspecified) was 88.6% (active); that for `CN1CCNC(=O)C1CC(=O)NCCC1=CCCCC1` (stereo unspecified) was 4.58%. In the case of `Cc1cc(NC(=O)/C=C/C(=O)N(c2ccccc2C)C(C(=O)NC2CCCC2)c2ccc(F)cc2)no1` (stereo unspecified), the inhibition was 71.3% (active). In the case of `CCOc1ccc(NC(=S)NC(=O)/C=C/c2ccc(OC)cc2)c([N+](=O)[O-])c1` it was -5.29%.

For `CC(C(=O)O)n1cnc2sc3c(c2c1=O)CCCC3` (stereo unspecified), the inhibition is -4.65%. The value for `COc1ccc([N+](=O)[O-])cc1NC(=O)CC1SC(=Nc2cccc(C)c2C)N(/N=C(\C)c2ccc(C)cc2)C1=O` (stereo unspecified) was 30.7%. On to `O=C(CN(C(=O)c1csnn1)c1cccc(F)c1)NCc1ccc(F)cc1`, for which the inhibition was -3.27%. As for `Cc1ccc(C(=O)NCC2CCCO2)o1` (stereo unspecified), the inhibition is -4.63%. The value for `CC(C)c1nc(CNC(=O)CC2C(=O)NCCN2Cc2ccoc2)cs1` (stereo unspecified) was -2.52%; that for `S=c1[nH]nc(CSCc2ccc(Cl)cc2Cl)n1-c1ccccc1` was 14.5%; that for `CC1CCCCN1S(=O)(=O)c1ccc(C(=O)Nc2nnc(-c3cccs3)o2)cc1` (stereo unspecified) was 99.6% (active). `O=C1CN(C(=O)CN2C(=O)NC3(CCCCC3)C2=O)c2ccccc2N1`: the inhibition is -5.28%.

For the molecule `O=C1OCC2=C1C(c1ccccc1)CC(=O)N2c1cccc(F)c1` (stereo unspecified), the inhibition was 7.11%. The value for `CCSc1ccccc1C(=O)Nc1ccc2c(c1)OCO2` was 7.96%; that for `Cc1ccccc1-n1c(C)cc(/C=C2\NC(=O)NC2=O)c1C` was 7.26%; that for `CCn1c(CNc2ccc(OC)cc2)nnc1SCC(=O)c1ccc(OC)cc1` was 70.5% (active).

For `Cc1ccc2c(=O)oc(N(C)C)nc2c1`, the inhibition was 7.03%.

Consider `CN(C)C(CNC(=O)c1cccc(C#N)c1)c1ccco1` (stereo unspecified), for which the inhibition was 3.86%. In the case of `O=C(N/N=C/c1ccco1)c1ccc(C(=O)N/N=C/c2ccco2)o1` it was -1.3%; in that of `COc1ccc(S(=O)(=O)N(C)CC(=O)N2CCCC2)cc1Cl`, -0.12%; in that of `Cc1onc(-c2ccccc2)c1C(=O)N1CCOCC1`, 0.76%. Take `CCCC(=O)C1CCN(Cc2ccccc2)CC1`: the inhibition is 82.8% (active).

In the case of `O=C(Nc1nnc(C2CC2)s1)C1=NN(C2CCS(=O)(=O)C2)C(=O)CC1` (stereo unspecified), the inhibition is -3.9%.

For the molecule `CC(=O)NC(Cc1ccc(F)cc1)C(=O)O` (stereo unspecified), the inhibition is 83.9% (active). As for `COc1ccccc1-n1ccnc1SCC(=O)NC(C)(C)C`, the inhibition was -1.52%. In the case of `CN(CCOc1ccc(Br)cc1)CC(=O)Nc1cccc(S(=O)(=O)NC2=NCCC2)c1`, the inhibition was -1.24%. The value for `c1ccc(-c2cc3c(NCC4COc5ccccc5O4)ncnc3s2)cc1` (stereo unspecified) was 98.8% (active); that for `CCc1c(O)nc(SCC(=O)N2CCCCC2)n(-c2ccccc2C)c1=O` was 1%; that for `CC1CCCCC1NC(=O)COC(=O)Cc1ccc(Br)cc1` (stereo unspecified) was -8.18%. Take `CCC(CC)NC(=O)/C=C/c1cccc([N+](=O)[O-])c1`: the inhibition is 44.7%.

As to `O=[N+]([O-])c1cccc(S(=O)(=O)N2CCCCCC2)c1`, the inhibition was 36.7%. The value for `C=CCn1c(CC(=O)Nc2cccc(OC)c2)nnc1SCC(=O)NC1CCCCC1` was -2.71%; that for `CCOc1ccc(NC(=S)N2CCC(N(C)CC3CCCO3)CC2)cc1` (stereo unspecified) was 96.2% (active).

Regarding `Cc1ccccc1C(CC(=O)c1cccs1)C(C#N)C#N` (stereo unspecified), the inhibition was 83.5% (active).

On to `CCN(C(=O)c1ccc(Br)cc1)c1ccccc1`, for which the inhibition was 3.92%. For the molecule `Oc1cccc2ccc(/C=C/c3ccc(Br)s3)nc12`, the inhibition was -3.7%. On to `Cc1ccc(C(=O)N2CCN(C3CCCCC3)CC2)s1`, for which the inhibition is -10.8%. The value for `COc1ccc(C/C(N)=N/OC(=O)c2ccco2)cc1OC` was -5.88%. In the case of `C/C(=N\NC(=O)Cc1ccc(Cl)cc1)c1ccccn1`, the inhibition is 100% (active). The value for `CCN(c1ccccc1)S(=O)(=O)c1ccc2[nH]c(=O)[nH]c2c1` was -5.33%. On to `O=C(Nc1ccc2nccnc2c1)c1ccco1`, for which the inhibition is -6.2%. With `O=S(=O)(c1ccccc1)N(CC(O)CN1CCCCC1)c1ccccc1` (stereo unspecified), the inhibition was 45%. For `CCC(=O)/C(=C(/O)c1ccccc1)c1nc2ccccc2[nH]1`, the inhibition is -5.9%. The value for `Clc1ccc(-c2ncc3ccccn23)c(Cl)c1` was 4.32%; that for `Cc1ccc(-c2nn(-c3ccccc3)cc2CN(Cc2ccccc2)C(=O)CCC(=O)O)o1` was -2.65%; that for `O=S(=O)(c1ccc(-c2ccccc2)cc1)N1CCCC1` was -7.57%.

Take `CN1CCN(C(=O)/C(=C\c2ccc3c(c2)OCO3)NC(=O)c2cccs2)CC1`: the inhibition is -8.78%. In the case of `COCCNC(=S)N1CCC(NC(=O)C23CC4CC(CC(C4)C2)C3)CC1` it was 73.8% (active); in that of `Cc1ccc(NC(=O)CN(C)S(=O)(=O)c2cnc[nH]2)cc1C`, -1.54%; in that of `NS(=O)(=O)c1ccc(NC(=S)NC(=O)c2cccnc2)cc1`, -2.35%. In the case of `OC(COc1ccc2c(c1)CCC2)CN1CCN(c2cccc(Cl)c2)CC1` (stereo unspecified) it was 98.7% (active). In the case of `CC(=O)NC(Cc1ccc(F)c(F)c1)C(=O)NC1CCN(c2nnnn2-c2ccccc2)CC1` (stereo unspecified) it was 9.51%; in that of `S=C(NC1CCCCC1)NN1CCOCC1`, -1.39%.

Turning to `CCC(O)CNc1nc(-n2nc(C)cc2C)nc2sc3c(c12)CC(C)(C)OC3` (stereo unspecified), the inhibition is 9.97%. In the case of `COc1ccc(OC)c(Cc2nnc(CCC(=O)NC3CCCC3)o2)c1`, the inhibition is -0.8%. `CN(C)c1ccc(C=C2C(=O)OC3(CCCC3)OC2=O)cc1`: the inhibition was -3.55%. The value for `C=C(C)C1CC=C(C)/C(=N/NC(=O)CCCNc2cccc(C)c2)C1` (stereo unspecified) was -1.55%.

As for `CCOC(=O)N1CCN(C(=S)Nc2ccc(C)cc2C)CC1`, the inhibition was -7.01%. For `Cc1nn(-c2ccccc2)c(C)c1/C=N/NC(=O)CSc1nc2ccccc2c(=O)n1-c1ccccc1`, the inhibition is 14.7%. Take `O=c1[nH]n(-c2ccc([N+](=O)[O-])cc2)c(=O)c2ccccc12`: the inhibition was -3.65%.

For `CC(=O)OC(COc1ccc(F)cc1)Cn1cnc2ccccc21` (stereo unspecified), the inhibition was -0.28%.

Take `Nc1nc(-c2sc3nc4c(cc3c2N)CCCC4)nc(N2CCOCC2)n1`: the inhibition was 47%. Consider `CC(CCc1ccccc1)NCC(O)c1cccc([N+](=O)[O-])c1` (stereo unspecified), for which the inhibition was 59.5% (active). On to `COc1ccc(S(=O)(=O)NCC2CCCN(C(=O)c3occc3C)C2)cc1` (stereo unspecified), for which the inhibition was -1.89%.
